# From PubChem BioAssay (NCATS)
# Results filed as inconclusive are left out. Entries that show only a call come without a potency. The source made the active and inactive calls. Calls come from the whole dose curve; as a rule, active = well fitted curve in the direction sought with a large enough effect; inconclusive = small, poorly fitted or top-dose-only effect, or another doubt; inactive = no such curve, though single readings can be large; an effect the other way counts as inactive or inconclusive.
# What was measured:
# [1] = Quantitative High-Throughput drug screen in 47 multiple myeloma cell lines against the NCATS MIPE library collection: ARP1_JJKsccF8 cell viability assay (AID 1918928; note: nearly all actives have a fitted effect of over 40% in size; note: potency is the fitted concentration of half-maximal effect)
# Method in brief: (§1)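 Here, 48 h treatment with MIPE 4.0 agents at 37 °C preceded an ATP luminescence read. Plating density was 500 cells per well.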
# [2] = Quantitative High-Throughput drug screen in 47 multiple myeloma cell lines against the NCATS MIPE library collection: Karpas620_DSMZ cell viability assay (AID 1918959); note: nearly all actives have a fitted effect of over 30% in size
# Method in brief: (§2)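 Viability readout: CellTiter-Glo luminescence following 5 min room-temperature incubation with reagent. Prior exposure: 48 h, 37C, humidified 5% CO2, 500 cells per well.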
# [3] = Quantitative High-Throughput drug screen in 47 multiple myeloma cell lines against the NCATS MIPE library collection: KMM1_JCRB cell viability assay (AID 1918960); note: nearly all actives have a fitted effect of over 30% in size; note: potency is the fitted concentration of half-maximal effect
# Method in brief: as §1
# [4] = Quantitative High-Throughput drug screen in 47 multiple myeloma cell lines against the NCATS MIPE library collection: KHM11_PLB cell viability assay (AID 1918962); note: nearly all actives have a fitted effect of over 35% in size; note: potency is the fitted concentration of half-maximal effect
# Method in brief: as §2
# [5] = Quantitative High-Throughput drug screen in 47 multiple myeloma cell lines against the NCATS MIPE library collection: JIM3_ECACC cell viability assay (AID 1918963; note: nearly all actives have a fitted effect of over 35% in size; note: potency is the fitted concentration of half-maximal effect)
# Method in brief: as §2
# [6] = Quantitative High-Throughput drug screen in 47 multiple myeloma cell lines against the NCATS MIPE library collection: KMS27_JCRB cell viability assay (AID 1918970); note: nearly all actives have a fitted effect of over 30% in size; note: potency is the fitted concentration of half-maximal effect
# Method in brief: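 Each line is seeded at 500 cells per well and treated with library compounds for 48 hours under 37 °C, 5% CO2. CellTiter-Glo is then added for 5 min at room temperature before median relative luminescence is recorded.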
# [7] = Quantitative High-Throughput drug screen in 47 multiple myeloma cell lines against the NCATS MIPE library collection: KMS12BM_JCRB cell viability assay (AID 1918971); note: nearly all actives have a fitted effect of over 35% in size; note: potency is the fitted concentration of half-maximal effect
# Method in brief: (§3)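 We plated 500 myeloma cells per well, pinned in MIPE 4.0 compounds, and incubated for 48 hours at 37C. ATP was then quantified with CellTiter-Glo, with DMSO and media-only wells defining 100% and 0%.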
# [8] = Quantitative High-Throughput drug screen in 47 multiple myeloma cell lines against the NCATS MIPE library collection: KMS12PE_JCRB cell viability assay (AID 1918972); note: nearly all actives have a fitted effect of over 30% in size; note: potency is the fitted concentration of half-maximal effect
# Method in brief: (§4)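 Approved and investigational drugs from MIPE 4.0 were added by pin tool to 500 cells per well. After 48 hours at 37C, ATP-based CellTiter-Glo luminescence indicated remaining viability.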
# [9] = Quantitative High-Throughput drug screen in 47 multiple myeloma cell lines against the NCATS MIPE library collection: KMS26_JCRB cell viability assay (AID 1918975); note: nearly all actives have a fitted effect of over 45% in size; note: potency is the fitted concentration of half-maximal effect
# Method in brief: as §3
# [10] = Quantitative High-Throughput drug screen in 47 multiple myeloma cell lines against the NCATS MIPE library collection: NCIH929_DSMZ cell viability assay (AID 1918978); note: nearly all actives have a fitted effect of over 35% in size; note: potency is the fitted concentration of half-maximal effect
# Method in brief: (§5)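 MIPE 4.0 approved/investigational drugs; 500 cells/well; 48 h 37 °C humidified 5% CO2; CTG luminescence readout; DMSO = 100%, media = 0% viability.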
# [11] = Quantitative High-Throughput drug screen in 47 multiple myeloma cell lines against the NCATS MIPE library collection: ARD_JJKsccE7 cell viability assay (AID 1918929; note: potency is the fitted concentration of half-maximal effect)
# Method in brief: (§6)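 Luminescent ATP measurement with CellTiter-Glo gives viability, scaled between DMSO-only wells (100%) and media-only wells (0%). Cells, 500 per well, faced library compounds for 48 hours at 37C.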
# [12] = Quantitative High-Throughput drug screen in 47 multiple myeloma cell lines against the NCATS MIPE library collection: JIM1_ECACC cell viability assay (AID 1918964; note: potency is the fitted concentration of half-maximal effect)
# Method in brief: as §6
# [13] = Quantitative High-Throughput drug screen in 47 multiple myeloma cell lines against the NCATS MIPE library collection: INA6_PLB cell viability assay (AID 1918965; note: nearly all actives have a fitted effect of over 55% in size; note: potency is the fitted concentration of half-maximal effect)
# Method in brief: as §4
# [14] = Quantitative High-Throughput drug screen in 47 multiple myeloma cell lines against the NCATS MIPE library collection: H1112_PLB cell viability assay (AID 1918967; note: nearly all actives have a fitted effect of over 30% in size; note: potency is the fitted concentration of half-maximal effect)
# Method in brief: as §6
# [15] = Quantitative High-Throughput drug screen in 47 multiple myeloma cell lines against the NCATS MIPE library collection: Karpas25_ECACC cell viability assay (AID 1918968; note: nearly all actives have a fitted effect of over 35% in size; note: potency is the fitted concentration of half-maximal effect)
# Method in brief: as §6
# [16] = Quantitative High-Throughput drug screen in 47 multiple myeloma cell lines against the NCATS MIPE library collection: MOLP8_DSMZ cell viability assay (AID 1918977); note: nearly all actives have a fitted effect of over 45% in size; note: potency is the fitted concentration of half-maximal effect
# Method in brief: as §5
# [17] = Quantitative High-Throughput drug screen in 47 multiple myeloma cell lines against the NCATS MIPE library collection: MMM1_PLB cell viability assay (AID 1918976)
# Method in brief: as §5
# [18] = Quantitative High-Throughput drug screen in 47 multiple myeloma cell lines against the NCATS MIPE library collection: JJN3_DSMZ cell viability assay (AID 1918966; note: nearly all actives have a fitted effect of over 50% in size; note: potency is the fitted concentration of half-maximal effect)
# Method in brief: as §6
# [19] = Quantitative High-Throughput drug screen in 47 multiple myeloma cell lines against the NCATS MIPE library collection: KMS20_JCRB cell viability assay (AID 1918973); note: potency is the fitted concentration of half-maximal effect; nearly all actives have a fitted effect of over 45% in size
# Method in brief: as §6
# [20] = Quantitative High-Throughput drug screen in 47 multiple myeloma cell lines against the NCATS MIPE library collection: KMS21BM_JCRB cell viability assay (AID 1918974); conditions: ATP luminescence, 48 h; viability: at 45.8 µM (top of the series) unless noted; note: potency is the fitted concentration of half-maximal effect
# Method in brief: as §6
structure (smiles),measurement,setting,value
CS(=O)(=O)Nc1ccc([N+](=O)[O-])cc1Oc1ccccc1,Potency,[1],11.8 µM (active)
same,Potency,[2],inactive
same,Potency,[3],inactive
same,Potency,[4],inactive
same,Potency,[5],inactive
same,Potency,[6],inactive
same,Potency,[7],20.9 µM (active)
same,Potency,[8],inactive
same,Potency,[9],18.7 µM (active)
same,Potency,[10],inactive
NCCS(=O)(=O)O,Potency,[1],inactive
same,Potency,[11],inactive
same,Potency,[3],inactive
same,Potency,[7],inactive
same,Potency,[8],inactive
same,Potency,[9],inactive
same,Potency,[10],inactive
CC(=O)OCC(CCn1cnc2cnc(N)nc21)COC(C)=O,Potency,[1],inactive
same,Potency,[11],inactive
same,Potency,[4],inactive
same,Potency,[5],inactive
same,Potency,[12],inactive
same,Potency,[13],inactive
same,Potency,[14],inactive
same,Potency,[15],inactive
same,Potency,[7],inactive
same,Potency,[8],inactive
same,Potency,[9],inactive
same,Potency,[16],inactive
same,Potency,[10],inactive
CN1CCN2c3ccccc3Cc3ccccc3C2C1 (stereo unspecified),Potency,[2],inactive
same,Potency,[14],23.5 µM (active)
same,Potency,[15],23.5 µM (active)
same,Potency,[7],20.9 µM (active)
same,Potency,[8],18.7 µM (active)
same,Potency,[9],26.4 µM (active)
same,Potency,[17],20.9 µM (active)
O=c1c(-c2ccc(O)cc2)coc2cc(O)cc(O)c12,Potency,[11],14.8 µM (active)
same,Potency,[2],inactive
same,Potency,[4],inactive
same,Potency,[14],inactive
same,Potency,[7],5.26 µM (active)
same,Potency,[8],2.64 µM (active)
Clc1ccc2nsnc2c1NC1=NCCN1,Potency,[3],inactive
same,Potency,[13],inactive
same,Potency,[14],inactive
same,Potency,[15],inactive
same,Potency,[6],inactive
same,Potency,[16],inactive
same,Potency,[10],inactive
CN1CCC(=C2c3ccccc3C=Cc3ccccc32)CC1,Potency,[11],inactive
same,Potency,[13],11.8 µM (active)
same,Potency,[14],11.8 µM (active)
same,Potency,[15],7.43 µM (active)
same,Potency,[6],23.5 µM (active)
same,Potency,[8],20.9 µM (active)
same,Potency,[10],5.9 µM (active)
Clc1ccccc1C(c1ccccc1)(c1ccccc1)n1ccnc1,Potency,[4],inactive
same,Potency,[5],18.7 µM (active)
same,Potency,[12],0.0743 µM (active)
same,Potency,[13],16.6 µM (active)
same,Potency,[14],14.8 µM (active)
same,Potency,[15],18.7 µM (active)
same,Potency,[7],16.6 µM (active)
same,Potency,[8],7.43 µM (active)
N[C@@H](Cc1c[nH]c2ccc(O)cc12)C(=O)O,Potency,[3],18.7 µM (active)
same,Potency,[4],inactive
same,Potency,[12],inactive
same,Potency,[13],inactive
same,Potency,[14],inactive
same,Potency,[6],inactive
same,Potency,[8],inactive
same,Potency,[9],inactive
same,Potency,[10],inactive
CC[N+](CC)(CC)CCOc1cccc(OCC[N+](CC)(CC)CC)c1OCC[N+](CC)(CC)CC,Potency,[11],inactive
same,Potency,[2],inactive
same,Potency,[3],inactive
same,Potency,[12],inactive
same,Potency,[18],inactive
same,Potency,[14],inactive
same,Potency,[15],inactive
same,Potency,[9],inactive
same,Potency,[10],inactive
Nc1c2c(nc3ccccc13)CCCC2,Potency,[11],inactive
same,Potency,[2],inactive
same,Potency,[3],inactive
same,Potency,[5],inactive
same,Potency,[12],inactive
same,Potency,[18],5.26 µM (active)
same,Potency,[14],inactive
same,Potency,[15],inactive
same,Potency,[6],inactive
same,Potency,[8],inactive
same,Potency,[10],inactive
O=c1c(O)c(-c2ccc(O)c(O)c2)oc2cc(O)cc(O)c12,Potency,[13],11.8 µM (active)
same,Potency,[14],20.9 µM (active)
same,Potency,[15],16.6 µM (active)
same,Potency,[16],inactive
same,Potency,[10],7.43 µM (active)
OCCN(CCO)c1nc(N2CCCCC2)c2nc(N(CCO)CCO)nc(N3CCCCC3)c2n1,Potency,[12],23.5 µM (active)
same,Potency,[18],23.5 µM (active)
same,Potency,[15],26.4 µM (active)
same,Potency,[6],20.9 µM (active)
same,Potency,[7],26.4 µM (active)
same,Potency,[8],23.5 µM (active)
same,Potency,[16],16.6 µM (active)
COc1ccccc1OCCNCC(O)COc1cccc2[nH]c3ccccc3c12 (stereo unspecified),Potency,[4],inactive
same,Potency,[14],16.6 µM (active)
same,Potency,[15],inactive
same,Potency,[9],23.5 µM (active)
C[C@H]1c2cccc(O)c2C(O)=C2C(=O)[C@]3(O)C(O)=C(C(N)=O)C(=O)[C@@H](N(C)C)[C@@H]3[C@@H](O)[C@@H]21,Potency,[13],37.2 µM (active)
same,Potency,[15],16.6 µM (active)
same,Potency,[6],inactive
same,Potency,[8],29.6 µM (active)
same,Potency,[9],23.5 µM (active)
same,Potency,[10],18.7 µM (active)
CN(C)CCC=C1c2ccccc2C=Cc2ccccc21,Potency,[11],inactive
same,Potency,[3],inactive
same,Potency,[4],inactive
same,Potency,[18],18.7 µM (active)
same,Potency,[15],1.66 µM (active)
same,Potency,[6],inactive
same,Potency,[7],1.48 µM (active)
same,Potency,[8],inactive
same,Potency,[9],6.62 µM (active)
same,Potency,[10],inactive
O=C(c1ccc(OCCN2CCCCC2)cc1)c1c(-c2ccc(O)cc2)sc2cc(O)ccc12,Potency,[11],26.4 µM (active)
same,Potency,[3],20.9 µM (active)
same,Potency,[12],37.2 µM (active)
same,Potency,[13],18.7 µM (active)
same,Potency,[18],20.9 µM (active)
same,Potency,[6],20.9 µM (active)
same,Potency,[8],23.5 µM (active)
same,Potency,[19],16.6 µM (active)
same,Potency,[20],13.2 µM (active)
same,Potency,[9],20.9 µM (active)
same,Potency,[10],23.5 µM (active)
CC(C(=O)O)c1cccc(C(=O)c2ccccc2)c1 (stereo unspecified),Potency,[3],inactive
same,Potency,[4],18.7 µM (active)
same,Potency,[14],18.7 µM (active)
same,Potency,[15],13.2 µM (active)
same,Potency,[8],inactive
same,Potency,[16],inactive
same,Potency,[10],13.2 µM (active)
CCCCc1oc2ccccc2c1C(=O)c1cc(I)c(OCCN(CC)CC)c(I)c1,Potency,[11],18.7 µM (active)
same,Potency,[3],6.62 µM (active)
same,Potency,[12],18.7 µM (active)
same,Potency,[13],16.6 µM (active)
same,Potency,[18],18.7 µM (active)
same,Potency,[15],5.9 µM (active)
same,Potency,[6],6.62 µM (active)
same,Potency,[7],18.7 µM (active)
same,Potency,[8],26.4 µM (active)
same,Potency,[9],20.9 µM (active)
same,Potency,[16],23.5 µM (active)
same,Potency,[10],23.5 µM (active)
